Compound activity as filed in PubChem BioAssay.
An excerpt weighted towards active compounds, which were near 12% of everything screened.
BAZ2B block = blocks human BAZ2B. Q9UIF8. AlphaScreen BAZ2B-H3K14Ac peptide displacement. Potency, µM (highest dose often 114 µM), for the others: top-dose activity change, negative = inhibition, hits mostly inhibitors. 4.4% of 360,000 active. AID 504333; further: on the % scale 0 is the no-effect control and ±100 the full control effect; nearly all actives have a fitted effect of over 60% in size
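Complex of BAZ2B and biotin-H3K14Ac (50 nM apiece) forms over 30 min at RT, then faces library compounds up to 110 uM for another 30 min; AlphaScreen beads added, 20 min dark incubation, luminescence read.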
G9a inh = G9a (human) methyltransferase inhibition. G9a H3K9 monomethylation, AlphaScreen, 2 h. 8.8% of 350,000 active. Potency, µM (top dose mostly 102 µM), for the others: at the highest dose activity, negative = inhibition, actives largely listed as inhibitors. AID 504332; further: on the % scale 0 is the no-effect control and ±100 the full control effect; nearly all actives have a fitted effect of over 75% in size
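Methyltransferase reactions run at room temperature for 2 h (20 nM enzyme, 500 nM biotin-H3K9 peptide, 20 uM SAM) after a 15 min compound preincubation; product detected by AlphaScreen beads and anti-H3K9me1 antibody.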
Sfp inh = Sfp phosphopantetheinyl transferase inhibition | Q9F4F7 | Biochemical Sfp PPTase activity, qHTS | Potency, µM, for the others: largest response in the series, negative = inhibition, hits mostly inhibitors | 3.5% of 310,000 active | AID 1490;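 further: the enzyme is Sfp with the accession as filed and its product quenches rhodamine fluorescence; 0% = enzyme reaction without inhibitor and -100% = no enzyme wells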
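Sfp 15 nM + cpd, 15 min RT; start w/ rhodamine-CoA 5 uM, BHQ-2-YbbR 12.5 uM (final); 50 mM Hepes pH 7.6, 10 mM MgCl2, 0.01% NP-40, 0.01% BSA; read 525/598 nm at 0 and 30 min.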
JMJD2A Tudor inh = blocks the human JMJD2A Tudor domain | Potency, µM (titrated, usually from 114 µM), for inactives: at the highest dose activity change, negative = inhibition, most hits filed as inhibitors | O75164 | AlphaScreen JMJD2A-Tudor / H3K4me3 peptide binding | 4.4% of 390,000 active; further: on the % scale 0 is the no-effect control and ±100 the full control effect; nearly all actives have a fitted effect of over 50% in size
PLK1 PBD inh = inhibitors of human PLK1 polo-box domain binding; Plk1 PBD binding of FITC phosphopeptide, fluorescence polarization; P53350; 2.8% of 360,000 active; Potency, µM, for the others: max response, negative = inhibition, usual class: inhibitors; further: series mostly up to about 57 µM; on the % scale 0 is the no-effect control and ±100 the full control effect; nearly all actives have a fitted effect of over 65% in size
HP1b chromo inh = HP1-beta chromodomain-methylated histone interaction inhibition. P83916. AlphaScreen HP1-beta / biotin-H3K9me3 peptide binding. Potency, µM (doses to about 114 µM), for the others: top-dose activity change, negative = inhibition, most hits filed as inhibitors. 0.56% of 390,000 active. AID 540317; further: nearly all actives have a fitted effect of over 70% in size
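HP1-beta protein (50 nM final) preincubated 30 min at room temperature with biotinylated H3(1-18)K9me3 peptide (50 nM) in PBS pH 7.4, 0.01% Tween-20, then compound added for 30 min. AlphaScreen streptavidin donor/nickel chelate acceptor beads (10 ug/mL final), 30 min dark, luminescence read.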
Starred values were filed as active, the others as inactive; [ ] = dose if it differs, or a comment. The call rests on the fitted dose curve; in most records, active means well fitted curve in the direction sought with a large enough effect; inconclusive means small, poorly fitted or top-dose-only effect, or another doubt; inactive means no such curve, though single readings can be large; an effect the other way counts as inactive or inconclusive. Potency means the concentration at half of the fitted maximal effect.

`CC1CCCC(C)N1C(=O)COC(=O)CSc1ccc(C(N)=O)cc1[N+](=O)[O-]` (stereo unspecified) gave BAZ2B block 1%, G9a inh 45µM*, JMJD2A Tudor inh -22%, PLK1 PBD inh 0% and HP1b chromo inh -4%.
`CCOc1cc(N2CCOCC2)c(OCC)cc1NC(=O)CN1C(=O)NC(Cc2ccccc2)C1=O` (stereo unspecified) gave BAZ2B block 2%, G9a inh inconclusive, Sfp inh -13%, JMJD2A Tudor inh 4%, PLK1 PBD inh -1% and HP1b chromo inh 27%.
Cc1cc(C)cc(NC(=O)CSc2nnc(-c3cc4occc4n3C)n2-c2ccccc2C)c1 was read as BAZ2B block -29%, G9a inh inconclusive, JMJD2A Tudor inh -35% and HP1b chromo inh 3%.
c1csc(-c2nc(N3CCOCC3)c3ccccc3n2)c1 was read as BAZ2B block 17%, G9a inh 11%[59 µM], Sfp inh 6%, JMJD2A Tudor inh 10%, PLK1 PBD inh -5% and HP1b chromo inh 32%.
`CC(=O)Nc1nc(-c2cccc3ccccc23)cs1` gave BAZ2B block -34%, G9a inh 11%[59 µM], Sfp inh 9%, JMJD2A Tudor inh inconclusive, PLK1 PBD inh 3.8µM* and HP1b chromo inh 4%.
`COc1ccc(-n2nc(C(=O)N3CCCCC3C)c3c4ccccc4n(C)c3c2=O)cc1Cl` (stereo unspecified) gave G9a inh -48%[59 µM], JMJD2A Tudor inh -10% and HP1b chromo inh 20%.
Screening C=CCOn1c(=O)c(-c2cc3ccccc3o2)[n+]([O-])c2ccccc21 returned BAZ2B block -2%, G9a inh inconclusive, Sfp inh 5%, JMJD2A Tudor inh 14%[11.4 µM], PLK1 PBD inh 30µM* and HP1b chromo inh -10%.
Screening Nc1nc(SCc2ccccc2)c2ncn(C3CCCCC3)c2n1 returned JMJD2A Tudor inh -4%, PLK1 PBD inh -2% and HP1b chromo inh 7%[57 µM].
Screening CC(CS(=O)(=O)c1cccc2cccnc12)N1CCCCC1 (stereo unspecified) returned BAZ2B block 5%, G9a inh 25µM*, Sfp inh -7%, JMJD2A Tudor inh -14%, PLK1 PBD inh -22% and HP1b chromo inh 42%.
`Cc1ccc(S(=O)OCC(=O)Nc2cc(Cl)ccc2N2CCOCC2)cc1` (stereo unspecified) gave BAZ2B block -3%, G9a inh 11%, Sfp inh 9%, JMJD2A Tudor inh inconclusive, PLK1 PBD inh 17µM* and HP1b chromo inh 19%.
COc1ccc(CNCc2c(F)cccc2F)cc1OC was read as BAZ2B block -39%, G9a inh 10µM*, Sfp inh -7%, JMJD2A Tudor inh 4µM*, PLK1 PBD inh -20% and HP1b chromo inh -4%.
For COc1ccccc1CNC(=O)c1nnn(CC(=O)Nc2c(C)cccc2C)c1N the results were BAZ2B block 6%[57.1 µM], G9a inh -6%[59 µM], JMJD2A Tudor inh -6% and HP1b chromo inh 20%.
For NC(=O)[C@@H]1CCCNc2c(F)cc([N+](=O)[O-])cc2C(=O)N[C@@H](CCC(=O)O)C(=O)N[C@@H](CO)C(=O)N1 the results were BAZ2B block -36%, G9a inh 79µM*, Sfp inh 6%, JMJD2A Tudor inh -22%, PLK1 PBD inh -8% and HP1b chromo inh 24%.
`CC(C)C1=CC2=CC[C@@H]3[C@](C)(CCC[C@@]3(C)C(=O)O)[C@H]2CC1` gave G9a inh inconclusive and Sfp inh -4%.
`O=C(NCCc1ccccn1)C(F)(F)C(F)(F)C(F)(F)C(F)(F)C(F)(F)C(F)F` gave BAZ2B block 15%, G9a inh inconclusive, Sfp inh -9%, JMJD2A Tudor inh 50µM*, PLK1 PBD inh 27µM* and HP1b chromo inh 10%.
`O=C(COC(=O)Cc1ccsc1)Nc1ccc(Cl)c(S(=O)(=O)N2CCOCC2)c1` gave BAZ2B block -25%, G9a inh -15%[59 µM], Sfp inh 2%, JMJD2A Tudor inh -7%, PLK1 PBD inh -5% and HP1b chromo inh 39%.
